Measured values as given in ChEMBL document CHEMBL4513216, “Probing the Open Global Health Chemical Diversity Library for Multistage-Active Starting Points for Next-Generation Antimalarials” (ACS Infect Dis, 2020).
Hit rate of the full screen: of about 69,000 compounds, about 8,600 (12%) showed an effect of 50% or more. The sample holds strong results, similar compounds and a random draw of the others, so the mix is not that of the screen.

System: Plasmodium berghei
Assay: Screen against P. berghei liver stage (PbLuc), transformed with Luciferase, at 10uM
Assay type: functional, HepG2
Details: tested at 10 uM

Compound	INHIBITION [%]
Cc1cnn(CC2CCCCN2C(=O)Cc2c(C)noc2C)c1 (stereo not given)	8.53
CCn1cc(CN2CCC(c3ccncc3)CC2)cc1C#N	13
CC(C)NC(=O)[C@H]1CCS(=O)(=O)[C@@H]2CN(c3ncc(F)cn3)C[C@H]12	-13
CC(Oc1ccc2c(c1)OCO2)C(=O)N1CCC(N2CCOCC2)CC1 (stereo not given)	63
CC(C)c1nc(CN2CCCC(Cn3cncn3)C2)cs1 (stereo not given)	31.2
CCOC(=O)N1CCC(NC(=O)Nc2cccnc2OCC)CC1	-35.7
NC(=O)N1CCC2(CC1)CN(Cc1cccnc1)C(=O)CO2	2.4
CC(NCc1ccc(OCC(N)=O)cc1)c1ccc(Cl)c(Cl)c1 (stereo not given)	-6.91
N#Cc1c2n(c3c(=O)[nH]cnc13)CCCCC2	23.5
CCSc1ccccc1C(=O)NCCn1nc(-n2cncn2)ccc1=O	16.5
COc1ccc(NC(=O)CCN2CC=C(c3cnn(C)c3)CC2)c(C)c1	11.5
FC(F)(F)c1ccc(CNC[C@H]2COCc3nc4cccnc4n32)cc1	39.3
COc1ccc(C(=O)NCCCn2ccnc2)c(OC)n1	26.6
CCN1CCCC(CN(C)c2nccc(-c3ccc(C)nc3C)n2)C1 (stereo not given)	76.7
Cc1nc(CN2CCCC(NCCCc3ccccc3)C2)no1 (stereo not given)	-7.31
CN(Cc1ccsc1)C(=O)Nc1ccc(S(C)(=O)=O)cc1	31.8
CS(=O)(=O)NCC1CCCCN1C(=O)c1csc(-c2ccsc2)n1 (stereo not given)	-89.3
Fc1ccccc1CN1CCC(c2n[nH]c(C3CC3)n2)CC1	-5.92
Cn1ccnc1CN1CCN(CC(O)c2ccccc2)CC1 (stereo not given)	4.52
Cc1sc2nc(CCN)nc(N3CC(N4CCCCC4)C3)c2c1C	86.9
c1coc(-c2noc(CN3CCCCC3Cn3cncn3)n2)c1 (stereo not given)	17.4
Cc1ccccc1C(=O)N1C[C@@H]2C(CN(C)CCc3ccccn3)[C@@H]2C1 (stereo not given in full)	55.4
Cc1cccnc1NC(=O)N(CCO)Cc1ccsc1	-6.75
COc1cccc(-c2ccnc3nc(N4CCCCC4)[nH]c(=O)c23)c1	14.3

Compound	INHIBITION [%]
CSC1=Nc2c(cnn2-c2ccc(Cl)cc2)C2=NCCCN12	64.8
Cc1cc(C(=O)NC2CCc3nc(C)cn3C2)[nH]n1 (stereo not given)	-3.26
Cc1nc(C)n(CC2CCCN(CC(=O)Nc3cc(C)on3)C2)n1 (stereo not given)	-18.945
O=c1occ(CN2CCCCCC2)c(O)c1CN1CCCCCC1	25.8
c1cnc(N2CCN(CCn3ccnc3-c3c[nH]cn3)CC2)nc1	14.5
CCC(C(=O)NCCc1coc(-c2ccc(C)cc2)n1)N(C)C (stereo not given)	10.5
O=C(CCN1CCCC1c1cccc2c1OCCO2)N1CCCCC1 (stereo not given)	40.6
Cc1cnc(CCNC(=O)C2CN(C(=O)Cc3ccc(F)cc3)C2)s1	-3.15
Cc1cnn(CC2CCCCN2C(=O)c2c(C)noc2C)c1 (stereo not given)	11.4
NC(=O)COc1ccc(CN2CCC(O)(CN3CCCCC3)C2)cc1Cl (stereo not given)	50.5
CC(NC(=O)C1CC1)c1cc(O)nc(-c2cccnc2)n1 (stereo not given)	10.3035
COc1ncc(Cl)c(NCc2ccc([S+](C)[O-])cc2)n1 (stereo not given)	61.1
O=C(Cc1ccc(-n2cnnn2)cc1)Nc1cnn(CC(F)F)c1	42.6
Cc1cccc(I)c1C(=O)NCc1ncc[nH]1	8.08
c1ccc(CN2CCNCC(Cc3cnccn3)C2)cc1 (stereo not given)	-11.4
Cc1noc(C)c1C(=O)NCCN1CCOCC1	-27.8
Cc1cccn2c(=O)cc(CN3CCCC3Cn3cccn3)nc12 (stereo not given)	65.2
CC(C)N(Cc1ccc(C#N)cc1)Cc1nnsc1Cl	22.4
O=C(CC1CCC1)N1CCCC(CO)(CC2CC2)C1 (stereo not given)	22.1
CCOCc1nc2c(c(NC(CC)c3cccnc3)n1)CCNCC2 (stereo not given)	53.5
CCNc1nc(-c2cccnc2)c(-c2ccnc(N3CCOCC3)n2)s1	39.7
CSCCN1C(=O)CC(C)(c2ccc(Br)cc2)C1=O (stereo not given)	42.1
CC(C)CSCCCNC(=O)C1CCOCC1	6.54
CCC(CCO)NS(=O)(=O)c1ccc(Br)cn1 (stereo not given)	65.4

Compound	INHIBITION [%]
O=C(O)CCn1ccc2cc(Br)ccc21	24.7
O=C(CN1CCCC(c2ccn[nH]2)C1)Nc1nc2c(s1)CCC2 (stereo not given)	83.2
FC(F)(F)c1ccnc(N2CCCCCC2)c1	-6.52
CC(NC(N)=O)C(=O)N(C)Cc1cccc(C(F)(F)F)c1 (stereo not given)	12
c1cnc2c(c1)cc([C@H]1CCCO1)n2CCN1CCCC1	17.1
CC1CCN(CCNC(=O)c2scnc2Cl)CC1	40.2
CC(C)CC(NC(=O)CSc1ccc(F)c(Cl)c1)C(=O)O (stereo not given)	75.8
COc1ccccc1CN1CC[C@H]2C[C@H](C(=O)N3CCCC3)O[C@H]2C1	64.2
Cc1n[nH]c(C2CN(C(=O)c3csnn3)CCO2)n1 (stereo not given)	35.1
OC[C@@H]1CCCN1c1ccc(-c2nc(COc3ccccc3)no2)cn1	25.8
Cc1[nH]c(=O)[nH]c(=O)c1CN1CCCC(CCc2c(F)cccc2F)C1 (stereo not given)	6.8
CC(=O)N1CCC(c2ccnc(Nc3cncnc3)n2)CC1	-2.11
Cc1nc2cc(CNC(=O)C3CC(=O)N(C4CCCC4)C3)ccc2n1C (stereo not given)	53.7
CCc1nc2ccccc2n1C(CC)C(=O)N(C)Cc1nc(C)c[nH]1 (stereo not given)	12.9
Cc1nc(C2CCNC2)nc2c1CCC(=O)N2CC(C)C (stereo not given)	25.65
CN1CCCCc2c1nc1c(c2N)CCC1	8.46
COc1ccc(CC(=O)N2CCCCC2Cn2cccn2)cc1OC (stereo not given)	0.79
O=C([C@@H]1C[C@@H]2CCN(Cc3ccc4c(c3)OCO4)C[C@@H]2O1)N1CCCC1	33.4
Cc1cc(C)nc(N2CCCC(c3cccc(-n4ccnc4)n3)C2)n1 (stereo not given)	69.3
Cc1ccnc(N2CCCC(c3nccn3C(C)C)C2)n1 (stereo not given)	15.8
CN(C)C(=O)NC1COC2(CCN(Cc3ccco3)CC2)C1 (stereo not given)	27.6
Cn1cnc(S(=O)(=O)N2CCSC3(CCCCC3)C2)c1	-37.8
